These results are taken from PubChem BioAssay (NCATS).

For assay [1], the system named is PA-1. Put plainly: Primary qHTS to identify gynecologic anti-cancer compounds using libraries of approved drugs and bioactive compounds (AID 1345084). Note: nearly all actives have a fitted effect of over 55% in size. The conditions noted are these: Gynecologic cancer cell panel viability, ATPlite luminescence, 48 h; series mostly up to 57.5 µM. The procedure, abridged: (§1)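 Cell viability after 48 h drug treatment, ATPlite luminescence readout; five doses.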
Background: qHTS replaces the single test concentration by a dilution series.

Assay [2] deals with SKOV3. The description is as above. The conditions noted are these: Gynecologic cancer cell panel viability, ATPlite luminescence, 48 h; series mostly up to 57.5 µM. The procedure, abridged: as §1
For orientation: Cellular ATP, detected with luciferase, serves as a proxy for viable cell number.

Assay [3] has as its system Tov-21-G. Described as above. The note with it: Gynecologic cancer cell panel viability, ATPlite luminescence, 48 h; series mostly up to 57.5 µM. In outline: as §1
The test system of assay [4] is Tov112D. The description is as above. The conditions noted are these: Gynecologic cancer cell panel viability, ATPlite luminescence, 48 h; series mostly up to 57.5 µM. The procedure, abridged:
as §1

Assay [5] is described as follows: qHTS assay to identify inhibitors of the type 1 interferon - major histocompatibility complex class I in skeletal muscle: Counter screen cell viability and HiBit confirmation (AID 1347412). For all read-outs here: nearly all actives have a fitted effect of over 60% in size. The conditions noted are these: iHSKM muscle cells + IFN-b, HiBiT or CellTiter-Glo, 24 h; for activity change, negative = inhibition: at 45.9 µM (top of the series). The procedure, abridged: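 Myoblasts (C25cl48, HLA-B HiBiT) seeded in medium without dexamethasone, IFN-b 4 ng/ml added except unstimulated columns; 1 hr later compounds pinned (12-pt 1:3, top 46 uM final). Incubated 24 hrs, lysed 10 min, luminescence measured.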

Molecules are shown by their SMILES. Records with an inconclusive call do not appear. Unmarked numbers belong to inactive results. Active and inactive are the calls of the source. Calls come from the whole dose curve; as a rule, active = well fitted curve in the direction sought with a large enough effect; inconclusive = small, poorly fitted or top-dose-only effect, or another doubt; inactive = no such curve, though single readings can be large; an effect the other way counts as inactive or inconclusive.
% is set by controls: 0 for no effect and ±100 for the full control effect; potency is the fitted concentration of half-maximal effect.

On to `COc1cc2nccc(Oc3ccc(NC(=O)C4(C(=O)Nc5ccc(F)cc5)CC4)cc3)c2cc1OC`, for which the Potency in assay [1] is 7.94 µM (active).
Consider `Cn1c(CNc2ccc(C(=N)N)cc2)nc2cc(C(=O)N(CCC(=O)O)c3ccccn3)ccc21`, for which the Potency entry in assay [1], in assay [2], in assay [3] and in assay [4] was “inactive” in each case.
In the case of `CNC(=O)c1ccc(N2C(=S)N(c3cnc(C#N)c(C(F)(F)F)c3)C(=O)C23CCC3)cc1F`, the Potency result in assay [1], in assay [2], in assay [3] and in assay [4] was “inactive” throughout.
Regarding `O=C1CCC[C@@H]2[C@H]3CCC[N+]4([O-])CCC[C@@H](CN12)[C@@H]34` (stereo partly drawn), the Potency entry in assay [1], in assay [2], in assay [3] and in assay [4] was “inactive” throughout.
On to `CC(=O)c1c(C)c2cnc(Nc3ccc(N4CCNCC4)cn3)nc2n(C2CCCC2)c1=O`, for which the activity change, negative = cytotoxicity is -9.61% [at 6.55 µM] in assay [1], 4.84% [at 6.55 µM] in assay [2], -13.1% [at 6.55 µM] in assay [3] and -4.97% [at 6.55 µM] in assay [4].
Consider `COc1ccc(-n2nc(C(N)=O)c3c2C(=O)N(c2ccc(N4CCCCC4=O)cc2)CC3)cc1`, for which the Potency result in assay [1], in assay [2], in assay [3] and in assay [4] was “inactive” in each case.
As to `C=CCn1c(=O)c2cnc(Nc3ccc(N4CCN(C)CC4)cc3)nc2n1-c1cccc(C(C)(C)O)n1`, the Potency was 1.58 µM (active) in assay [1], 0.447 µM (active) in assay [2], 0.631 µM (active) in assay [3] and 2 µM (active) in assay [4].
`CCCNC(=O)Nc1ccc(Oc2ncnc3cc(OC)c(OC)cc23)cc1Cl`: the Potency entry in assay [1], in assay [2], in assay [3] and in assay [4] was “inactive” in each case.
Turning to `N#Cc1c(O)c2c(-c3ccc(-c4ccccc4O)cc3)csc2[nH]c1=O`, the Potency entry in assay [1], in assay [2], in assay [3] and in assay [4] was “inactive” throughout.
On to `CC(C)c1noc(N2CCC(COc3ccc(-c4ccc(S(C)(=O)=O)cc4)nc3)CC2)n1`, for which the Potency result in assay [1], in assay [2], in assay [3] and in assay [4] was “inactive” in each case.
Take `Cc1nc(N)ncc1-c1nc(N2CCOCC2)c2sc(C(C)(C)O)cc2n1`: the Potency in assay [1] was 7.94 µM (active); in assay [2], 2.82 µM (active); in assay [3], 7.94 µM (active).
As to `CC(C)(O)c1cc2nc(-c3cnc(N)nc3)nc(N3CCOCC3)c2s1`, the Potency was 8.91 µM (active) in assay [1] and 3.16 µM (active) in assay [3].
As to `Nc1nc(NCCNc2ncc(-n3ccnc3)c(-c3ccc(Cl)cc3Cl)n2)ccc1[N+](=O)[O-]`, the Potency result in assay [1], in assay [2], in assay [3] and in assay [4] was “inactive” each time. The Potency in assay [5] (HiBiT) is 15.7 µM (active). The activity change, negative = inhibition in assay [5] (Viability) is -15.1%.
Regarding `Nc1ccccc1NC(=O)c1ccc(CNc2nccc(-c3cccnc3)n2)cc1`, the Potency in assay [1] was 0.708 µM (active); in assay [2], 3.98 µM (active); in assay [3], 2.82 µM (active); in assay [4] it was 3.55 µM (active); in assay [5] (HiBiT), 3.94 µM (active). For the same molecule, in assay [5] (Viability), the activity change, negative = inhibition was 3.24%.
On to `CN(C)CC(C)(C)CNc1nn2c(-c3ccccc3)nnc2cc1C1CCC1`, for which the Potency entry in assay [1], in assay [3] and in assay [4] was “inactive” throughout.
For the molecule `CNC(=O)c1ccccc1Nc1nc(Nc2ccc(N3CCOCC3)cc2OC)ncc1Cl`, the Potency is 14.1 µM (active) in assay [1], 11.2 µM (active) in assay [2], 12.6 µM (active) in assay [3] and 1.4 µM (active) in assay [5] (HiBiT).
Turning to `O=C(Nc1cc(C(F)(F)F)cc(C(F)(F)F)c1)c1cc(Cl)ccc1O`, the Potency is 1.58 µM (active) in assay [1]; 3.55 µM (active) in assay [2]; 8.91 µM (active) in assay [3]; 3.55 µM (active) in assay [4]; 15.7 µM (active) in assay [5] (HiBiT).
For `CNC(=O)c1ccc(-c2cnc3ncc(Cc4ccc5ncccc5c4)n3n2)cc1F`, the Potency entry in assay [1], in assay [2], in assay [3] and in assay [4] was “inactive” in each case.
In the case of `CN(C)Cc1c(C(=O)NCCOc2ccc(C(=O)NO)cc2)oc2ccccc12`, the Potency is 1 µM (active) in assay [1]; 7.08 µM (active) in assay [2]; 7.94 µM (active) in assay [3]; 3.16 µM (active) in assay [4]; 0.787 µM (active) in assay [5] (HiBiT). For the same molecule, the activity change, negative = inhibition in assay [5] (Viability) was -5.27%.
`C#Cc1cccc(Nc2ncnc3cc(OC)c(OCCCCCCC(=O)NO)cc23)c1`: the Potency in assay [1] is 5.01 µM (active); in assay [2] it was 8.91 µM (active); in assay [3] it was 10 µM (active); in assay [4] it was 7.08 µM (active); in assay [5] (HiBiT), 2.49 µM (active). Further, the activity change, negative = inhibition in assay [5] (Viability) is -17%.
Take `Nc1nc(Nc2ccc(S(N)(=O)=O)cc2)nn1C(=O)c1c(F)cccc1F`: the Potency in assay [1] was 28.2 µM (active); in assay [5] (HiBiT), 2.49 µM (active). The Potency result in assay [2] is “inactive”. For the same molecule, the activity change, negative = inhibition in assay [5] (Viability) was 19%.
For the molecule `CC(C)c1nn(-c2c(Cl)cccc2Cl)c2nc(Cc3ccc(OCCO)cc3)[nH]c(=O)c12`, the Potency was 0.251 µM (active) in assay [1], 1.41 µM (active) in assay [2], 0.282 µM (active) in assay [4] and 0.0352 µM (active) in assay [5] (HiBiT). The activity change, negative = inhibition in assay [5] (Viability) is 27.7%.
In the case of `CCS(=O)(=O)c1cccc(-c2cc(C(=O)NC3CCN(C)CC3)c(C)c3[nH]c4ncc(C)cc4c23)c1`, the Potency in assay [1] is 1.26 µM (active); in assay [2], 5.62 µM (active); in assay [4], 2 µM (active); in assay [5] (HiBiT), 2.79 µM (active).
With `CCn1nnc2c(N3CCOCC3)nc(-c3ccc(NC(=O)Nc4ccc(C(=O)N5CCN(C)CC5)cc4)cc3)nc21`, the Potency in assay [1] was 0.398 µM (active); in assay [2] it was 0.316 µM (active); in assay [3] it was 0.224 µM (active); in assay [5] (Viability) it was 0.991 µM (active).
In the case of `CC1(O)CC(c2nc(-c3ccc4ccc(-c5ccccc5)nc4c3)c3c(N)nccn23)C1` (stereo not drawn), the Potency entry in assay [1], in assay [2], in assay [3] and in assay [4] was “inactive” each time. Further, the activity change, negative = inhibition in assay [5] (Viability) was -13.8%.
Take `Clc1cccc(-c2nnnn2Cc2cccnc2)c1Cl`: the Potency entry in assay [1], in assay [2], in assay [3] and in assay [4] was “inactive” each time.
